An excerpt weighted towards active compounds, which were near 4.2% of everything screened.
NLRP3 yeast inh = NALP3 inhibition in yeast; inhibition, % at 10 µM; Yeast reconstituted NLRP3/ASC/caspase-1, beta-gal luminescence, 24 h; actives 0.39% (n = 330,000);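 active = inhibition of 50% or more; inactive = inhibition below 50%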;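 also: plate controls were induced DMSO wells for no effect and uninduced yeast grown without galactose for full effect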
tim10-1 inh = inhibits growth of tim10-1 mutant yeast; S. cerevisiae tim10-1 ts strain growth, BacTiter-Glo, 24 h; inhibition, % at 20 µM; actives 2.2% (n = 330,000);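 active = inhibition of at least 40%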;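 also: mutant grown at 25 °C; 0% = DMSO wells with yeast and 100% = wells holding no yeast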
tim23-1 inh = growth inhibitors of tim23-1 mutant yeast. S. cerevisiae tim23-1 growth, BacTiter-Glo luminescence, 24 h. actives 1.3% (n = 330,000). inhibition, % at 20 µM. AID 463212;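 active = growth inhibition of the mutant yeast at or above 50%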;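 also: temperature-sensitive mutant grown at 25 °C; plate controls were DMSO-treated mutant yeast for no effect and medium wells lacking yeast for full effect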
V-ATPase pH = yeast V-ATPase proton transport regulation by pHLuorin | S. cerevisiae, pHLuorin cytosolic pH fluorescence | response, % at 10 µM | actives 0.37% (n = 350,000) | AID 504577; in the data active = response mostly above about 7.3%, no sharp cut-off; inactive = mostly below about 5.4%; also: actives read high
NALP1 yeast inh = NALP1 inhibition | S. cerevisiae NALP1/ASC/caspase-1 growth, X-gal OD620, 72 h | inhibition, % at 10 µM | actives 0.61% (n = 280,000); in the data active = inhibition mostly above about 24%, no sharp cut-off; inactive = mostly below about 32%
TIM10 inh = inhibits growth of TIM10 yeast strain; S. cerevisiae TIM10 strain growth, BacTiter-Glo luminescence, 24 h; inhibition, % at 10 µM; actives 1.4% (n = 330,000); AID 463195;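 active = inhibition of 40% or more at the single tested concentration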;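 also: wild-type TIM10 isogenic control strain grown at permissive 25 °C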
TIM10 conf = TIM10 yeast growth inhibition, confirmed. shares compounds with TIM10 inh. S. cerevisiae tim10 strain growth, BacTiter-Glo luminescence, 24 h. inhibition, % at 10 µM. actives 63% (n = 4,600). AID 463215;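 active = inhibition of yeast growth at or above a set limit in either of two replicates at 10 µM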;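 also: this counterscreen used the strain with wild-type TIM10; 0% = yeast with DMSO and 100% = medium wells lacking yeast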
* = called active by the depositor.

What do the screens show for `CCCN1CCc2c(sc3nc(SCC)n(-c4ccccc4)c(=O)c23)C1`?
NLRP3 yeast inh: 46; tim10-1 inh: -34; tim23-1 inh: 0; V-ATPase pH: 1; NALP1 yeast inh: 8; TIM10 inh: -37

What do the screens show for `CCC1(CC)NC(=O)N(CC(=O)OC(C)C(=O)Nc2ccc(Cl)cn2)C1=O` (stereo not drawn)?
NLRP3 yeast inh: 1; tim10-1 inh: 0; tim23-1 inh: 9; V-ATPase pH: -3; TIM10 inh: 3

Results for O=C(c1ccco1)N(Cc1ccccc1)c1cccc([N+](=O)[O-])c1 ?
NLRP3 yeast inh: -12; tim10-1 inh: 32; tim23-1 inh: -11; V-ATPase pH: 1; NALP1 yeast inh: 1; TIM10 inh: 44*; TIM10 conf: 31

Results for Cc1ccc(/C=N/n2c(-c3cccc(Cl)c3)n[nH]c2=S)o1 ?
NLRP3 yeast inh: 0; tim10-1 inh: 35; tim23-1 inh: 44; V-ATPase pH: 0; NALP1 yeast inh: -10; TIM10 inh: 42*; TIM10 conf: 26

What do the screens show for `C/C(=N\NC(=S)Nc1ccccc1C)c1cc2ccccc2o1`?
NLRP3 yeast inh: 29; tim10-1 inh: 25; tim23-1 inh: 33; V-ATPase pH: -2; TIM10 inh: 42*; TIM10 conf: 22

Results for COc1ccc(Oc2nc(-c3ccccn3)nc3ccccc23)cc1 ?
NLRP3 yeast inh: 26; tim10-1 inh: 13; tim23-1 inh: 45; V-ATPase pH: 0; NALP1 yeast inh: 15; TIM10 inh: 41*; TIM10 conf: 34*

Results for O=C(NC(=S)NC12CC3CC(CC(C3)C1)C2)c1ccc(F)cc1 ?
NLRP3 yeast inh: 39; tim10-1 inh: 20; tim23-1 inh: 47; TIM10 inh: 44*; TIM10 conf: 48*

Results for C[C@@]12C(=O)Nc3ccc(Cl)cc3C(=O)N1[C@H]1c3cc(Cl)ccc3OC[C@@H]1[C@@H]2c1ccccc1 ?
NLRP3 yeast inh: 4; tim10-1 inh: 20; tim23-1 inh: 34; V-ATPase pH: 4; TIM10 inh: 22

What do the screens show for `Cc1cc(Br)c(OCc2ccc(C(=O)N/N=C3\CC4CC=CC34)cc2)c(Br)c1` (stereo not drawn)?
NLRP3 yeast inh: 25; tim10-1 inh: 17; tim23-1 inh: 45; V-ATPase pH: -1; NALP1 yeast inh: 13; TIM10 inh: 42*; TIM10 conf: 44*

What do the screens show for `COc1ccc(S(=O)(=O)n2nc(OC(=O)c3ccccc3)cc2N)cc1`?
NLRP3 yeast inh: 5; tim10-1 inh: 37; tim23-1 inh: 47; V-ATPase pH: -1; NALP1 yeast inh: 16; TIM10 inh: 49*; TIM10 conf: 29

Results for O=C(Oc1ccccc1)c1ccc2c(c1)C(=O)N(Cc1ccncc1)C2=O ?
NLRP3 yeast inh: -1; tim10-1 inh: -3; tim23-1 inh: 2; V-ATPase pH: -1; NALP1 yeast inh: 7; TIM10 inh: -3

What do the screens show for `CCOC(=O)Nc1cccc(NC(=O)c2cc(OC)cc(OC)c2)c1`?
NLRP3 yeast inh: -2; tim10-1 inh: 22; tim23-1 inh: 49; V-ATPase pH: -2; NALP1 yeast inh: -55; TIM10 inh: 41*; TIM10 conf: 11

What do the screens show for `O=C(N/N=C/C1C(c2ccccc2)C1(Cl)Cl)c1cccc(Cl)c1` (stereo not drawn)?
NLRP3 yeast inh: 11; tim10-1 inh: 37; tim23-1 inh: 44; V-ATPase pH: -2; NALP1 yeast inh: 19; TIM10 inh: 40*; TIM10 conf: 12

What do the screens show for `Cc1c(NC(=O)Cc2ccccc2)cccc1C(=O)NN1C(=O)c2ccccc2C1=O`?
NLRP3 yeast inh: 10; tim10-1 inh: 8; tim23-1 inh: -2; V-ATPase pH: -1; NALP1 yeast inh: 34; TIM10 inh: 5

What do the screens show for `COc1ccc(C(=O)O)cc1S(=O)(=O)NC(C)C`?
NLRP3 yeast inh: 11; tim10-1 inh: -12; tim23-1 inh: 18; V-ATPase pH: 9; NALP1 yeast inh: 17; TIM10 inh: -8

What do the screens show for `COc1ccc(/C=C2\CCC(C3CCCC3)C2=O)cc1` (stereo not drawn)?
NLRP3 yeast inh: 38; tim10-1 inh: 10; tim23-1 inh: 8; V-ATPase pH: -52; NALP1 yeast inh: 34; TIM10 inh: 1

Results for CCN(CC)S(=O)(=O)c1ccc(/C=C/C(=O)Nc2cccc(F)c2)cc1 ?
NLRP3 yeast inh: 8; tim10-1 inh: 39; tim23-1 inh: 28; V-ATPase pH: 0; NALP1 yeast inh: 27; TIM10 inh: 59*; TIM10 conf: -13

How did CCOC(=O)C1CCN(C(=O)c2sc3ncnc(N4CCC(C)CC4)c3c2C)CC1 do in these assays?
NLRP3 yeast inh: 21; tim10-1 inh: 35; tim23-1 inh: 28; V-ATPase pH: 3; NALP1 yeast inh: -39; TIM10 inh: 41*; TIM10 conf: 16
